Source: PubChem BioAssay (National Center for Advancing Translational Sciences (NCATS))
Shown are actives, neighbours in structure and some others; about 12% of the full set was active somewhere.
BAZ2B inh – blocks human BAZ2B; AlphaScreen BAZ2B-H3K14Ac peptide displacement; actives 4.4% (n = 360,000); Potency, µM (highest dose often 114 µM), without a hit: top-dose activity change, negative = inhibition, hits mostly inhibitors; Q9UIF8; also: % is scaled to controls: 0 for no effect and ±100 for the full control effect; nearly all actives have a fitted effect of over 60% in size
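Complex of BAZ2B and biotin-H3K14Ac (50 nM apiece) forms over 30 min at RT, then faces library compounds up to 110 uM for another 30 min; AlphaScreen beads added, 20 min dark incubation, luminescence read.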
L3MBTL1 block – blocks human L3MBTL1 | AlphaScreen L3MBTL1–H3K9me1 peptide binding | Potency, µM (series often up to 57.1 µM), for inactives: at the highest dose activity, negative = inhibition, most hits filed as inhibitors | actives 0.66% (n = 230,000) | AID 485360; also: % is scaled to controls: 0 for no effect and ±100 for the full control effect; nearly all actives have a fitted effect of over 60% in size
Target sequence (Q9Y468 whole entry, looked up): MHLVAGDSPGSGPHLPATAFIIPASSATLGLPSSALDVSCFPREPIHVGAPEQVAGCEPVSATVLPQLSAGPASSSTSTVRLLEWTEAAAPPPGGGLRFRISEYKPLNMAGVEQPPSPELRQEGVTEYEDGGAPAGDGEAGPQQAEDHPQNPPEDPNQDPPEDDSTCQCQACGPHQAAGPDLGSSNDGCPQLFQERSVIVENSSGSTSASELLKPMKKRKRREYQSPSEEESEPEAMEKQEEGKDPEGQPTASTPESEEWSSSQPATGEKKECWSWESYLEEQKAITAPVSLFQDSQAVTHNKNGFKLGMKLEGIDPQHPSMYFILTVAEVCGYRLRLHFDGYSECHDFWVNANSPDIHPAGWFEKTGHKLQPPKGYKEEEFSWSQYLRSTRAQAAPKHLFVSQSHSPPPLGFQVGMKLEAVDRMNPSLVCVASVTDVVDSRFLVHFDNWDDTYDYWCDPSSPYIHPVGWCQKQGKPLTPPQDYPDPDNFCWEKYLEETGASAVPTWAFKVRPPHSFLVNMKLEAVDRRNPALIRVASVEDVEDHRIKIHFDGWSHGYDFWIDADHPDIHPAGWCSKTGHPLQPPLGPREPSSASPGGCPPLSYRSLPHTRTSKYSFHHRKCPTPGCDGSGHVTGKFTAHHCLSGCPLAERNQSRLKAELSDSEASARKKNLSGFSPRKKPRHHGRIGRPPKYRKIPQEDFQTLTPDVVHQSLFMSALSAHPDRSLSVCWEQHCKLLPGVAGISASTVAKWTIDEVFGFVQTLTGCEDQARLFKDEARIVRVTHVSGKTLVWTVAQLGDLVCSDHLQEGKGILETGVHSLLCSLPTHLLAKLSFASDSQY
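AlphaScreen assay: L3MBTL1 (50 nM final) was preincubated 30 min at room temperature with biotinylated H3(1-15)K9me1 peptide (75 nM final), then 30 min with library compounds; streptavidin donor and nickel chelate acceptor beads (10 ug/mL final) added, 30 min dark.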
Sfp inh – inhibitors of Bacillus subtilis Sfp phosphopantetheinyl transferase; Q9F4F7; Biochemical Sfp PPTase activity, qHTS; Potency, µM, without a hit: largest response in the series, negative = inhibition, actives largely listed as inhibitors; actives 3.5% (n = 310,000);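 also: the enzyme is Sfp with the accession as filed and its product quenches rhodamine fluorescence; 0% = enzyme reaction without inhibitor and -100% = no enzyme wells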
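Compounds were incubated with enzyme (final 15 nM) for 15 min at room temperature before substrate addition started the reaction. Fluorescence at 525 nm excitation, 598 nm emission was recorded immediately and after 30 minutes.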
HP1b binding inh – inhibitors of HP1-beta chromodomain binding to methylated histone tails | P83916 | AlphaScreen HP1-beta / biotin-H3K9me3 peptide binding | Potency, µM (titrated, usually from 114 µM), for the others: at the top dose activity change, negative = inhibition, actives largely listed as inhibitors | actives 0.56% (n = 390,000) | AID 540317; also: nearly all actives have a fitted effect of over 70% in size
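HP1-beta protein (50 nM final) preincubated 30 min at room temperature with biotinylated H3(1-18)K9me3 peptide (50 nM) in PBS pH 7.4, 0.01% Tween-20, then compound added for 30 min. AlphaScreen streptavidin donor/nickel chelate acceptor beads (10 ug/mL final), 30 min dark, luminescence read.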
G9a block – G9a (human) methyltransferase inhibition. Q96KQ7. G9a H3K9 monomethylation, AlphaScreen, 2 h. Potency, µM (top dose mostly 102 µM), without a hit: at the highest dose activity, negative = inhibition, usual class: inhibitors. actives 8.8% (n = 350,000). AID 504332; also: % is scaled to controls: 0 for no effect and ±100 for the full control effect; nearly all actives have a fitted effect of over 75% in size
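Compounds were preincubated with 20 nM G9a for 15 min, after which biotinylated H3K9 peptide (500 nM) and SAM (20 uM) started a 2 h room-temperature reaction. Monomethylated product was quantified by antibody-based AlphaScreen chemiluminescence.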
JMJD2A Tudor inh – blocks the human JMJD2A Tudor domain; Potency, µM (highest dose often 114 µM), for the others: at the top dose activity change, negative = inhibition, hits mostly inhibitors; AlphaScreen JMJD2A-Tudor / H3K4me3 peptide binding; O75164; actives 4.4% (n = 390,000); also: % is scaled to controls: 0 for no effect and ±100 for the full control effect; nearly all actives have a fitted effect of over 50% in size
* marks the source's active call; other numbers are inactive results; ? = inconclusive; · = no result given; ! = not active in a repeat; [ ] = remark or other dose. Calls follow the shape of the dose curve; as a rule, active = well fitted curve in the direction sought with a large enough effect; inconclusive = small, poorly fitted or top-dose-only effect, or another doubt; inactive = no such curve, though single readings can be large; an effect the other way counts as inactive or inconclusive. Potency is read from the fitted curve at half-maximal effect.

SMILES | BAZ2B inh | L3MBTL1 block | Sfp inh | HP1b binding inh | G9a block | JMJD2A Tudor inh
CCOC(=O)N1CCC(n2c(SCC(=O)N3CCC(C)CC3)nc3ccccc3c2=O)CC1 | 7% | 1% | 79µM* | 26% | -8%[59 µM] | -20%
CCCN1C(C(=O)c2ccccc2)=C(OC(=O)COc2ccc(C)cc2)c2ccccc2S1(=O)=O | ? | · | · | -7% | ? | ?
Cc1ccc[n+](CC(=O)Nc2ccc(C)c(C)c2)c1 | -3% | 8% | 2% | 41% | · | 9%
Cc1ccc(Cl)cc1N1CCN(C(=O)c2ccc(NC(=O)c3nsc4ccccc34)cc2)CC1 | 0% | · | · | 15%[57 µM] | -1%[59 µM] | -17%
Cc1ccc(-c2csc(N3CCN(c4ccc5nc(-c6ccncc6)n(CCN6CCCCC6)c5c4)CC3)n2)cc1 | ? | -29% | 56µM* | ? | 35µM* | 45µM*
COc1ccc2nc(SCC(=O)N(C)CC(=O)Nc3ccc(F)cc3)[nH]c2c1 | 6% | 8% | · | 23% | 4%[0.501 µM] | 1%
CN(C)c1ccc(NC(=O)CCN2C(=O)c3cccc([N+](=O)[O-])c3C2=O)cc1 | -35% | -11% | 8% | 29% | 10µM* | -17%
Cc1cccc(NC(=O)c2c(N)sc3c2CCC(C)C3)c1 (stereo not given) | -3% | · | · | 13% | 13µM* | -27%
COc1ccc(NC(=O)[C@@H](c2ccccc2)N2Cc3ccccc3C2=O)cc1OC | -36% | · | · | 7% | -30%[59 µM] | -26%
O=C(COc1ccc(/C=N/NC(=O)c2ccc(O)cc2)cc1)Nc1cccc([N+](=O)[O-])c1 | -35% | 21% | -26% | 3% | 28µM* | -24%
CC(=O)N1CC=CC1(CC(C)C)C(=O)NCc1ccc(C)o1 (stereo not given) | · | · | 45µM* | · | · | ·
CCSc1nc2sc3c(c2c(=O)n1-c1ccccc1)CCN(C)C3 | -35% | -7% | -9% | 15% | 79µM* | -24%
C=CCNCCOCCSc1ccc(Cl)cc1 | ? | 8% | -13% | ? | 7.9µM* | 3.2µM*
COc1ccc(N2C(=O)CC(Nc3cccc(C(C)=O)c3)C2=O)cc1OC (stereo not given) | 4% | · | 3% | 49% | 18µM* | -6%
COC(=O)c1c(-c2cccc(OC)c2)csc1N | ? | -1% | 56µM* | -17% | 40µM* | -24%
CCN(CC)CCn1c2c(c(SCC(=O)Nc3cc(C)cc(C)c3)nc1=O)CCC2 | 10% | 1% | · | 3% | -47% | -13%
O=C(CNC(=O)c1cccc(F)c1)N/N=C/c1cccc([N+](=O)[O-])c1 | 4% | 0% | -22% | 34% | 8%[59 µM] | 0%
CCN(CC)CCCn1c2c(c(SCC(=O)Nc3ccc(C)c(F)c3)nc1=O)CCC2 | 5% | 4% | · | 24% | 56µM* | -8%
CCN(CC)C(=O)CC(c1ccc(OC)cc1)c1c(OC)cc(OC)c2c(-c3ccccc3)cc(=O)oc12 (stereo not given) | · | · | -9% | 5% | · | ?
O=C(Nc1cccc(S(=O)(=O)N2CCCCCC2)c1)c1cncc(Br)c1 | · | -4% | · | -15% | · | ?
COc1ccc(-c2nc3c(Br)c(N)c(Br)cc3o2)cc1 | -8% | -7% | 22µM* | 5% | ? | -17%
COc1ccc([C@@H]2[C@H]3CN(C(C)=O)CC=C3C(C#N)=C(N)C2(C#N)C#N)c2ccccc12 | -4% | 0% | 10% | 35% | 45µM* | -7%
CC(C)C[C@H](NC(=O)CNC(=O)[C@H](C)NC(=O)[C@H](CC(C)C)NC(=O)[C@H](CCCNC(=N)N)NC(=O)[C@H](Cc1cnc[nH]1)NC(=O)[C@@H](NC(=O)[C@@H](NC(=O)[C@@H]1CSSC[C@H](NC(=O)[C@@H](N)CO)C(=O)N[C@@H](CC(N)=O)C(=O)N[C@@H]([C@@H](C)O)C(=O)N[C@@H](C)C(=O)N[C@@H]([C@@H](C)O)C(=O)N1)C(C)C)[C@@H](C)O)C(=O)N[C@@H](CC(C)C)C(=O)N[C@@H](CO)C(=O)N[C@@H](CCCNC(=N)N)C(=O)N[C@@H](CO)C(=O)NCC(=O)NCC(=O)N[C@H](C(=O)N[C@H](C(=O)N[C@@H](CCCCN)C(=O)N[C@@H](CC(=O)O)C(=O)N[C@@H](CC(N)=O)C(=O)N[C@@H](Cc1ccccc1)C(=O)N[C@H](C(=O)N1CCC[C@H]1C(=O)N[C@H](C(=O)N[C@@H](CC(N)=O)C(=O)N[C@H](C(=O)NCC(=O)N[C@@H](CO)C(=O)N[C@@H](CCCCN)C(=O)N[C@@H](C)C(=O)N[C@@H](Cc1ccccc1)C(N)=O)C(C)C)[C@@H](C)O)C(C)C)C(C)C)C(C)C | · | · | 3% | · | · | ·
CCNC(=O)CC1C(=O)N(c2cccc(OC)c2)C(=O)N1Cc1ccc(OC)c(OC)c1 (stereo not given) | 2% | · | · | 17% | 8%[59 µM] | -11%
Cc1ccc(C(=O)NCC(=O)OCC(=O)NC2CCS(=O)(=O)C2)cc1C (stereo not given) | -1% | 1% | 6% | 28% | 9%[59 µM] | -9%
COc1cccc(C=C2SC(=S)NC2=O)c1 | · | · | · | -17% | · | -28%
C#CCOCCOCCOCCNc1nc(N2CCN(C(=O)[C@H](Cc3ccc(O)cc3)n3cc([C@@H](N)C(C)CC)nn3)CC2)nc(N2CCN(C(=O)[C@H](Cc3cc4ccccc4[nH]3)n3cc([C@@H](N)CC(C)C)nn3)CC2)n1 (stereo not given in full) | 35µM* | -20% | 50µM* | ? | ? | 45µM*
